# Source: PubChem BioAssay
# TDP1 inh – inhibitors of human tyrosyl-DNA phosphodiesterase TDP1; Q9NUW8; recombinant TDP1, AlphaScreen DNA substrate cleavage; Potency, µM (titrated, usually from 130 µM), inactives show at the top dose activity change, negative = inhibition, actives largely listed as inhibitors; actives 0.28% (n = 350,000); also: % is scaled to controls: 0 for no effect and ±100 for the full control effect; nearly all actives have a fitted effect of over 40% in size
# Target sequence (Q9NUW8 whole entry, looked up): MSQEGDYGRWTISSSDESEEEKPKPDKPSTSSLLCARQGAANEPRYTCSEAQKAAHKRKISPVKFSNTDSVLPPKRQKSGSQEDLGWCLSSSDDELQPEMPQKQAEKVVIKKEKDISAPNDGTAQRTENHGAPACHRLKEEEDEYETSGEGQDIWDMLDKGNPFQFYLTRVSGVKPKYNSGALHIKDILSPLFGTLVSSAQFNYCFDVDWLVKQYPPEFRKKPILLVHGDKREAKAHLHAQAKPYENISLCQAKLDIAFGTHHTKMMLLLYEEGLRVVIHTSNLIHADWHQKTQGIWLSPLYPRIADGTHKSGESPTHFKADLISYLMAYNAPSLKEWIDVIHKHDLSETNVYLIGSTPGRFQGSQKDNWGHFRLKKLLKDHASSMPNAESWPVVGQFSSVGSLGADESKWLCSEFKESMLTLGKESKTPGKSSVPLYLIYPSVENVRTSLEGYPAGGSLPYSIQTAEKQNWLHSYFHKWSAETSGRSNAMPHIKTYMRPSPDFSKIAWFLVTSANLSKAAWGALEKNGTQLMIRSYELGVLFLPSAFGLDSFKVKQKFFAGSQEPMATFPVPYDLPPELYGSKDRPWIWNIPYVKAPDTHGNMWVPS
#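 Compounds were preincubated with Tdp1 (1 nM final) for 15 min at room temperature before substrate (15 nM final) started a 5 min reaction; beads (10 ug/ml final) were then added for 10 min before AlphaScreen detection.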
# DT40 TDP1 CPT – growth inhibition of DT40 Tdp1-/-;hTDP1 cells with camptothecin (screen for TDP1 inhibitors) | chicken DT40 Tdp1-/-;hTDP1 cells + 20 nM CPT, ATP luminescence, 48 h | Potency, µM (titrated, usually from 46.2 µM), inactives show at the top dose activity change, negative = growth inhibition, usual class: inhibitors | actives 12% (n = 420,000) | AID 686979; also: % is scaled to controls: 0 for no effect and ±100 for the full control effect; nearly all actives have a fitted effect of over 55% in size
#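 Chicken DT40 Tdp1-/- cells stably complemented with human TDP1 were seeded at 400 cells/well in medium containing 20 nM camptothecin, exposed to pin-transferred compounds, and grown at 37 °C for at least 48 hr. Viability was read as ATP luminescence.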
# ClpP mod – qHTS Assay for Activators of ClpP | Potency, µM (highest dose often 57.5 µM), for inactives: top-dose activity change, negative = active | purified B. subtilis ClpP, FRET peptide cleavage, 20 min | AID 651965, 2013 | actives 1.9% (n = 340,000); active = well fitted falling curve with a large enough effect; inconclusive = small, poorly fitted or top-dose-only effect; inactive = no such curve, though single readings can be large or run the other way; also: the source files actives as falling curves though it sought activators and does not explain the sign; nearly all actives have a fitted effect of over 65% in size
#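 Purified B. subtilis ClpP, 10 microg/mL final in Tris/HCl pH8 with KCl, BSA, glycerol and Tween-20, cleaved an Abz/nitrotyrosine-quenched decapeptide. Fluorescence (ex 320, em 430) was read at 0 and 20 min at room temperature. Delta was normalized to 5.8 microM ADEP and DMSO/no-enzyme controls.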
# DT40 TDP1 no CPT – qHTS for Inhibitors of human tyrosyl-DNA phosphodiesterase 1 (TDP1): qHTS in cells in absence of CPT. AID 686978, 2013. DT40 Tdp1-/- hTDP1 cells, no CPT, ATP luminescence, 48 h. Potency, µM (titrated, usually from 46.2 µM), without a hit: at the top dose activity change, negative = growth inhibition, usual class: inhibitors. actives 15% (n = 420,000); also: % is scaled to controls: 0 for no effect and ±100 for the full control effect; nearly all actives have a fitted effect of over 55% in size
#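 DT40 Tdp1-/-;hTDP1 cells, no CPT (DMSO vehicle only), 400 cells/well; compounds pin-transferred; ≥48 hr, 37 °C; CellTiter-Glo 30 min RT dark, luminescence read.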
# Active calls of the source: *; ? = inconclusive; . = no result shown; [ ] = another dose, or the depositor's remark. Most compounds without a hit are left out; they make up all but 17% or so of the library. Unless noted, calls follow the shape of the dose curve; as a rule, active = well fitted curve in the direction sought with a large enough effect; inconclusive = small, poorly fitted or top-dose-only effect, or another doubt; inactive = no such curve, though single readings can be large; an effect the other way counts as inactive or inconclusive. Potency is read from the fitted curve at half-maximal effect.
SMILES,TDP1 inh,DT40 TDP1 CPT,ClpP mod,DT40 TDP1 no CPT
COCc1cc(C)nc2sc3c(=O)n(-c4cc(C)ccc4C)nnc3c12,2%,-6%,1%,-2%
CCOc1ccc2nc(NC(=O)c3ccco3)sc2c1,-20%,?,.,?
Cc1ccc(NC(=O)C2(C)CCN2C(=O)C2(c3ccc(Cl)cc3)CC2)cc1 (stereo not given),.,15µM*,0%,18µM*
C[C@@H](CN1C2=NC[C@H](Cc3ccccc3)N2C[C@H]1Cc1ccc(O)cc1)NC(=O)CCC1CCCCC1,4%,7.3µM*,1%,12µM*
COc1cc(OC)c(NC(=O)CSc2cc(=O)n(C)c3ccc(Cl)cc23)cc1Cl,2%,-20%,-2%,?
O=C(CSc1nc2c([nH]c3ccccc32)c(=O)n1-c1ccccc1)N1CCCC1,8%,-27%,-5%,-16%
CCN(C(=O)COC(=O)c1ccc2c(=O)n3c(nc2c1)CCC3)C1CCS(=O)(=O)C1 (stereo not given),7%,0%,-1%,2%
O=C(Cc1ccccc1F)Nc1cc(S(=O)(=O)N2CCCC2)ccc1Cl,1%,-6%,-1%,17%
COc1ccc2cc(C(=O)NCc3ccc4c(c3)CCN4C(=O)c3ccccc3)[nH]c2c1,1%,-7%,-3%,-16%
FC(F)(F)c1ccccc1Cc1c(-c2cccc(Cl)c2)nc2ccc(Br)cn12,.,?,-9%,?
Oc1cc2c(cc1O)[C@H](c1ccccc1)CNCC2,22%[56.1 µM],27µM*,.,27µM*
Cc1cccc(CC(=O)N2CCCC2)c1,1%,2%,-1%,5%
O=C(O)c1ccc(-c2sc(Nc3ccccc3)n[n+]2-c2ccccc2)cc1,.,-1%,-5%,-5%
COc1ccc2c(c1)c(=O)c(S(=O)(=O)c1ccc(Cl)cc1)cn2Cc1cc(C)ccc1C,4%,-21%,-10%,?
CSc1ccc(CCNC(=O)CCCn2c(=O)c3cccn3c3ccccc32)cc1,9%,?,-7%,18µM*
CCN1CCN(CCNC(=O)c2ccc3nc(-c4cccc(C)c4)c(-c4cccc(C)c4)nc3c2)CC1,6%,16µM*,4%,16µM*
CC(=O)Nc1ccccc1OC(C)C(=O)N1CC(C)CC(C)C1 (stereo not given),3%,?,.,21µM*
Clc1cccc(-c2nnc(SCc3nc4ccccc4[nH]3)n2Cc2ccco2)c1,5%,?,-4%,?
COc1ccc(C(=O)N/C(=C\c2ccco2)C(=O)OCc2ccco2)cc1,5%,-16%,1%,?
O=C(/C(=C/O)N=Nc1ccccc1)c1ccco1,3%,?,.,?
COC(=O)c1c(NC(=O)c2ccco2)sc2c1CCN(C(C)C)C2,4%,?,-7%,-12%
O=C(c1ccc(F)cc1)C(CCCCCC(CN1CCOCC1)C(=O)c1ccc(F)cc1)CN1CCOCC1 (stereo not given),4%,?,-2%,18µM*
Cc1c(C(C)NC(=O)c2cc(COc3cccc4cnccc34)on2)cnn1C (stereo not given),4%,23µM*,4%,13µM*
O=C(NCc1ccccc1)C(C1CC1)n1c(=O)c(-c2cc3ccccc3[nH]2)nc2ccccc21 (stereo not given),.,?,4%,?
CCC1(c2ccc(Cl)cc2)NC(=O)N(CC(=O)NC2CCCC(C)C2C)C1=O (stereo not given),1%,23µM*,.,26µM*
SMILES,TDP1 inh,DT40 TDP1 CPT,ClpP mod,DT40 TDP1 no CPT
COc1cc(C(=S)N2CCOCC2)cc(OC)c1OC(=O)c1ccc(F)cc1,5%,?,.,?
CN(C)CCCNc1ccc(-c2n[nH]c(=O)c3ccccc23)cc1[N+](=O)[O-],.,10µM*,1%,23µM*
Oc1ccc(Nc2nc(-c3ccccc3F)nc3ccccc23)cc1,.,-17%,1%,-21%
O=C(Nc1ccc2c(c1)OCO2)c1cc(C2CCCN(C(=O)CCCc3ccccc3)C2)on1 (stereo not given),.,18µM*,-4%,?
COC(=O)[C@]12CCCCC=C1N(Cc1ccc(Cl)cc1Cl)C(=O)[C@H](CC(=O)N1CCC(c3ccccc3)CC1)C2,.,?,0%,?
NC(=O)N/N=C/c1cn(-c2ccccc2)nc1-c1cccs1,4%,16µM*,.,?
O=C(c1sc2ccccc2c1Cl)N(Cc1ccco1)C1CCS(=O)(=O)C1 (stereo not given),6%,?,-1%,26µM*
CCCCN(CC)C(=O)CCCn1c(=O)c2cccn2c2ccccc21,12%,?,-5%,21µM*
CCc1ccc(/C=N/NC(=O)c2cc(C3CC3)nc3ccccc23)s1,0%,4.6µM*,7%,2.3µM*
Cn1cnnc1SCCNS(=O)(=O)c1cccc([N+](=O)[O-])c1,0%,-8%,-1%,-1%
CCCCN1C(=O)C(O)(c2c(C)[nH]c3ccccc23)c2ccccc21 (stereo not given),5%,5.8µM*,-2%,5.8µM*
COc1ccc(-c2nnc(-c3ccccc3)o2)cc1OC,.,-22%,4%,?
CSc1ccc(Cl)c(C(=O)N2CCOc3ccccc32)c1,2%,18µM*,1%,16µM*
O=C(NCc1ccccc1)/C(=C\c1cccc([N+](=O)[O-])c1)NC(=O)c1ccco1,.,-12%,0%,4%
CCOc1cc(C2c3c(oc4cc(C)c(Cl)cc4c3=O)C(=O)N2Cc2ccco2)ccc1O (stereo not given),2%,18µM*,0%,16µM*
O=S(=O)(CCc1ccccc1)c1nnnn1C1CCCCC1,2%,.,.,.
COC(=O)c1c(NC(=O)c2ccc(C(=O)c3ccccc3)cc2)sc2c1CC(C)(C)NC2(C)C,.,-14%,0%,?
O=C(c1cc2sccc2n1Cc1ccccc1)N1CCN(c2nc3ccccc3s2)CC1,3%,15µM*,-4%,15µM*
CC1CCN(Cc2nc3c(c(=O)n(C)c(=O)n3C)n2CCCc2ccccc2)CC1,0%,?,-27%,16µM*
O=C(CSc1nc(=O)n(Cc2ccco2)c2c1CCC2)Nc1cccc(F)c1,5%,?,-6%,-20%
COc1cccc(/C=N/Nc2ncnc3c2[nH]c2ccc(C)cc23)c1OC,.,2.1µM*,-24%,5.8µM*
CN(C(=O)c1cccc(NC(=O)Cc2ccc(NC(=O)C3CCCN(C(=O)C4CCC4)C3)cc2)c1)C1CCCCC1 (stereo not given),.,23µM*,3%,?
COc1cc(/C=C/c2ccc3cccc(OC)c3n2)c(OC(C)=O)c([N+](=O)[O-])c1,4%,12µM*,0%,15µM*
